From PubChem
An excerpt weighted towards active compounds, which were near 9.3% of everything screened.
SMN2 splice enh: increases expression of the SMN2 splice variant. 210,000 tested, 2.8% active. AID 1458. HEK293 SMN2-luciferase splicing reporter, luminescence, 30-36 h. Potency, µM (titrated, usually from 46.1 µM), for inactives: top-dose activity change, positive = activation, most hits filed as activators; further: % of control where 0% means no effect; nearly all actives have a fitted effect of over 55% in size
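qHTS luciferase splicing reporter: luminescence rises when SMN2 exon 7 is included in transfected HEK293 cells. Compound exposure lasted 30-36 h at 37C, with 4.5 mM final sodium butyrate as control, followed by a ONE-Glo read.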
ELG1 genotox: induces genotoxicity in HEK293T cells with luciferase-tagged ELG1; HEK293T ELG1-luciferase reporter, luminescence, 16 h; Potency, µM (titrated, usually from 46 µM), inactives show at the top dose activity change, positive = activation, actives largely listed as activators; 330,000 tested, 1.3% active; AID 504466; further: % of control where 0% means no effect; nearly all actives have a fitted effect of over 60% in size
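Screening used a luciferase reporter fused to human ELG1 in HEK293T cells. Luminescence was read on a CCD plate imager after 16 hr exposure and 30 min ONE-Glo incubation.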
ELG1 repair inh: ELG1-dependent DNA repair inhibition; HEK293T ELG1-luciferase reporter, luminescence, 16 h; DNA damage induced by 5-fluorouridine; Potency, µM (top dose mostly 46.1 µM), inactives show at the highest dose activity change, negative = inhibition, usual class: inhibitors; 330,000 tested, 2.3% active; AID 504467; further: on the % scale 0 is the no-effect control and ±100 the full control effect; nearly all actives have a fitted effect of over 55% in size
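Quantitative HTS, concentration-response format. 2,000 cells/well co-treated with 5-fluorouridine and compound, 16 hr in 5% CO2 at 37 °C; ONE-Glo luminescence read after 30 min.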
Rab9 prom act: activators of Rab9 promoter | Huh7 Rab9 promoter-luciferase reporter, luminescence, 24 h | Potency, µM (highest dose often 9.22 µM), inactives show at the highest dose activation, negative = inhibition, most hits filed as activators | 320,000 tested, 2.8% active | AID 485297; further: % of control where 0% means no effect; nearly all actives have a fitted effect of over 60% in size
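Huh7 cells stably carrying a Rab9 promoter-luciferase reporter, 1500 cells per well in OP-MEM I with 10% FBS, treated with compound 24 hours at 37C. Luciferase activity read by luminescence after 10 minutes with Amplite reagent.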
FLuc counter: counter-screen for miR-21 project: firefly luciferase inhibitors or activators; P08659; purified FLuc, Km substrates, luminescence inhibition; Potency, µM (top dose mostly 57.5 µM), without a hit: top-dose activity change, negative = inhibition, usual class: inhibitors; 360,000 tested, 6.9% active;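 further: plate controls were vehicle for no effect and reference inhibitor for full effect; nearly all actives have a fitted effect of over 55% in size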
Target sequence (P08659 whole entry, looked up): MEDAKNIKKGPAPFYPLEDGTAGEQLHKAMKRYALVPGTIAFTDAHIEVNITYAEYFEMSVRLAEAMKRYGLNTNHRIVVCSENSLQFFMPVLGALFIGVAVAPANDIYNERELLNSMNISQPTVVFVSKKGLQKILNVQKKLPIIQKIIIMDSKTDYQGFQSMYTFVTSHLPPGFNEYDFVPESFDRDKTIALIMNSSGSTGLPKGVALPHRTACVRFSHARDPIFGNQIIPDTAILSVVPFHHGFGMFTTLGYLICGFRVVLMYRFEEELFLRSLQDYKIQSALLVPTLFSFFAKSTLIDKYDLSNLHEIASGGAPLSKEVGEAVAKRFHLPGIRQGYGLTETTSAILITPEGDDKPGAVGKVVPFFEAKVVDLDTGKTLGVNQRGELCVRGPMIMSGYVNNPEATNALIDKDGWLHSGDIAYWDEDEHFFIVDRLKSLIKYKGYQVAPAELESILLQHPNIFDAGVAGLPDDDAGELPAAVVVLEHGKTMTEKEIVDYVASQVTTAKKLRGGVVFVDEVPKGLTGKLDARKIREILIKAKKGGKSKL
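Biochemical qHTS of compounds, final roughly 60 µM downward over six points, against 10 nM purified firefly luciferase using Km concentrations of substrates (10 uM D-luciferin, 10 uM ATP) in Tris acetate pH 7.5 buffer; luminescence output.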
NPC1 promoter act: activators of NPC1 promoter. 320,000 tested, 2.4% active. Potency, µM (top dose mostly 9.22 µM), for the others: at the highest dose activation, most hits filed as activators. Huh7 NPC1 promoter luciferase reporter, 24 h; further: % of control where 0% means no effect; nearly all actives have a fitted effect of over 60% in size
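Luminescence from an NPC1 promoter-driven luciferase reporter in stably transfected Huh7 cells was measured after 24 h compound treatment at 37 °C, followed by 10 min ambient incubation with luciferase detection reagent.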
Starred values were filed as active, the others as inactive; ? = inconclusive; . = not tested or not shown; ! = not active in a repeat; [ ] = remark or other dose. The call rests on the fitted dose curve; in most records, active means well fitted curve in the direction sought with a large enough effect; inconclusive means small, poorly fitted or top-dose-only effect, or another doubt; inactive means no such curve, though single readings can be large; an effect the other way counts as inactive or inconclusive. Potency means the concentration at half of the fitted maximal effect.

SMILES | SMN2 splice enh | ELG1 genotox | ELG1 repair inh | Rab9 prom act | FLuc counter | NPC1 promoter act
COc1cc(NC(=O)c2cc(-c3ccc(Cl)c(Cl)c3)on2)cc(OC)c1OC | -0.5% | . | . | . | -0.4% | .
CCCCCC(=O)Nc1ccc2oc(-c3cncc(Br)c3)nc2c1 | 11.2µM* | ? | ? | 1.58µM* | 6.8% | 0.708µM*
O=C(O)CCc1ccc(-c2cccs2)n1Cc1ccco1 | 12.1% | 0.6% | 5.7% | -3.0% | 3.2%[2.3 µM] | -3.7%
CCN(CCO)c1ncnc2c1sc1nc(C(C)C)c3c(c12)CC(C)(C)OC3 | -19.8% | -5.4% | ? | 1.7% | -0.5% | -1.4%
Cc1cccc(OCCNc2cc(N3CCN(C)CC3)ccc2[N+](=O)[O-])c1 | -7.7% | -9.1% | -6.4% | -5.7% | -19.0% | -3.5%
CCSc1nnc(NC(=O)c2cccs2)s1 | 22.4% | -15.1% | ? | ? | 19µM* | ?
Brc1ccc(-c2nnc(Cc3ccccc3)o2)cc1 | . | 20.6µM* | ? | ? | 10.7µM* | 3.55µM*
CC(=O)c1ccc(NC(=O)c2ccn[nH]2)cc1 | 11.2µM* | 10.3µM* | ? | 3.55µM* | 9.53µM* | 2µM*
O=C(O)c1ccc2nc(-c3cc4cc(F)ccc4oc3=O)[nH]c2c1 | . | . | . | . | 5.36µM* | .
Cn1c(N)c(C(=O)COC(=O)C2CC(O)CN2S(=O)(=O)c2ccc(Cl)cc2)c(=O)n(C)c1=O (centres undefined) | . | 1.1% | -12.6% | -2.0% | 5.6% | 2.0%
COc1ccc(C2(C(=O)c3ccccc3)C(=O)c3ccccc3C2=O)cc1 | . | ? | ? | ? | 4.78µM* | 2µM*
O=C(Nc1nnc(S(=O)(=O)Nc2ccccc2)s1)C1CCCCC1 | . | 0.4% | -16.3% | -5.9% | 8.49µM*! | -3.2%
CCCOc1ccc(-c2csc(N)n2)cc1[N+](=O)[O-] | 11.2µM* | ? | ? | 2.82µM* | 10.7µM* | ?
COc1ccc(C)cc1NC(=O)CN(c1ccccc1)S(C)(=O)=O | -0.5% | 0.1% | -0.4% | 10.2% | 3.0% | -4.0%
CCOC(=O)C1CCN(C(=O)c2cc(COc3ccc(F)cc3F)on2)CC1 | . | 20.6µM* | ? | 2.82µM* | 13.5µM* | 2.82µM*
COc1ccc(-c2noc(COc3ccc4c(c3)OCO4)n2)cc1 | 1.8% | -0.1% | 6.1% | 1.6% | 5.4% | -4.0%
NC(=O)C[C@@H]1N[C@]2(C(=O)Nc3ccccc32)[C@@H]2C(=O)N(C3CCCCC3)C(=O)[C@H]12 | 10.3% | 6.2% | -2.9% | 11.4% | 1.2% | 16.8%
Cc1ccc(C(=O)Nc2ccc(Cl)c(-c3nc4ncccc4o3)c2)c(C)c1 | ? | . | . | . | 2.69µM* | .
O=C(OCCCN1CCOCC1)c1ccc(O)c(O)c1 | . | 9.7% | ? | 11.8% | -0.4% | -3.0%
CCCOC(=O)c1ccc(NC(=O)CN(C)Cc2cccs2)cc1 | . | 0.2% | -9.0% | -0.1% | 6.0% | 1.0%
CC(=O)c1ccc(NC(=O)COC(=O)c2ccccc2N=Nc2ccc(N(C)C)cc2)cc1 | ? | -2.8% | -27.9% | 11.8% | 5.36µM* | 1.2%
Cc1cc(C)n(-c2cc(O)c(-n3nc(C)cc3C)cc2O)n1 | -2.6% | -0.2% | 5.4% | -8.8% | 1.1% | -6.3%
O=C(N/N=C(\Cc1ncc[nH]1)c1ccccc1)c1cccnc1 | . | 5.3% | 9.2µM* | -5.5% | 3.7% | -4.6%
CCOC(=O)c1ccc2ncc(C(=O)OCC)c(NCCc3ccc(OC)c(OC)c3)c2c1 | -5.2% | . | . | . | 2.8% | .
O=C(Nc1ccccc1N1CCOCC1)c1cc(-c2ccco2)nc2ccccc12 | -0.2% | -14.1% | 5.17µM* | -0.4% | ? | -0.6%
SMILES | SMN2 splice enh | ELG1 genotox | ELG1 repair inh | Rab9 prom act | FLuc counter | NPC1 promoter act
Cc1nc2sc(-c3ccccc3)cc2c(=O)n1N | . | ? | ? | ? | 0.675µM* | 0.1µM*
CCOc1ccc(-c2nnc(SCC(=O)Nc3ccccc3C(F)(F)F)o2)cc1 | . | . | . | . | -14.3% | .
CCOc1ccccc1OCC(=O)Nc1cc2c(cc1C(=O)O)OCCCO2 | . | -4.1% | -4.0% | 3.4% | 0.1% | -1.8%
COc1ccc(N2C(=O)CSC2c2ccncc2)cc1 (centres undefined) | 18.9% | -5.9% | 18.4% | -1.5% | 6.6% | -0.3%
O=C(NCc1ccco1)c1ccc2c(=O)n(CC3CCCO3)c(=S)[nH]c2c1 (centres undefined) | -18.8% | -5.3% | 13µM* | -5.9% | -0.1% | -3.1%
COc1ccc(NC(=O)c2cc3c(Cl)nc4ccccc4c3s2)c(OC)c1 | -3.3%[1.84 µM] | 4.9% | 12.2% | -0.9% | 0.4% | -3.5%
